Screening results as filed in PubChem BioAssay.
Shown are actives, neighbours in structure and some others; about 5.7% of the full set was active somewhere.
HP1b chromo inh: inhibitors of HP1-beta chromodomain binding to methylated histone tails; P83916; AlphaScreen HP1-beta / biotin-H3K9me3 peptide binding; Potency, µM (highest dose often 114 µM), actives largely listed as inhibitors; 390,000 compounds, 0.56% hits; AID 540317; also: nearly all actives have a fitted effect of over 70% in size
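HP1-beta protein (50 nM final) preincubated 30 min at room temperature with biotinylated H3(1-18)K9me3 peptide (50 nM) in PBS pH 7.4, 0.01% Tween-20, then compound added for 30 min. AlphaScreen streptavidin donor/nickel chelate acceptor beads (10 ug/mL final), 30 min dark, luminescence read.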
PI5P4K alpha inh: inhibitors of human PI5P4K alpha; max response, %; 330,000 compounds, 1.2% hits; PI5P4Kalpha enzyme, ADP-Glo luminescence, 60 min; hits give low values; active = max response of -50% or lower; inconclusive = between -30% and -50%; inactive = -30% or higher; also: value at the top dose of about 77 µM
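ADP-Glo luminescence end-point read after a 60 min room-temperature kinase reaction of PI5P4Kalpha plus substrate, initiated with ATP at 5 microM final. Buffer: 0.038 M HEPES pH 7.4, EGTA, 0.1% CHAPS, 5% DMSO.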
JMJD2A Tudor: blocks the human JMJD2A Tudor domain | AID 504339 | AlphaScreen JMJD2A-Tudor / H3K4me3 peptide binding | 390,000 compounds, 4.4% hits | Potency, µM (highest dose often 114 µM), usual class: inhibitors; also: nearly all actives have a fitted effect of over 50% in size
BAZ2B inh: BAZ2B (human) inhibition; Potency, µM (titrated, usually from 114 µM), actives largely listed as inhibitors; 360,000 compounds, 4.4% hits; Q9UIF8; AID 504333; AlphaScreen BAZ2B-H3K14Ac peptide displacement; also: nearly all actives have a fitted effect of over 60% in size
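AlphaScreen displacement: compounds (up to 110uM) incubated 30 min at room temperature with a preformed 50 nM BAZ2B/50 nM biotinylated H3K14Ac peptide complex in PBS pH 7.4 with Tween-20. Donor and acceptor beads at 10 ug/mL final added, 20 min light-protected before reading.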
JMJD2E inh: inhibitors of human JMJD2E histone demethylase | B2RXH2 | JMJD2E catalytic domain, FDH-coupled NADH fluorescence (FDH is formaldehyde dehydrogenase) | Potency, µM (top dose mostly 57.1 µM), most hits filed as inhibitors | 230,000 compounds, 1.6% hits | AID 2147; active = well fitted inhibition curve with a large enough effect, not every such curve was filed as active; inconclusive = small, poorly fitted or top-dose-only effect, or another doubt; inactive = no such curve, though single readings can be large or run the other way; also: nearly all actives have a fitted effect of over 50% in size
L3MBTL1 block: inhibitors of human L3MBTL1; AlphaScreen L3MBTL1–H3K9me1 peptide binding; 230,000 compounds, 0.66% hits; AID 485360; Potency, µM (titrated, usually from 57.1 µM), actives largely listed as inhibitors; also: nearly all actives have a fitted effect of over 60% in size
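L3MBTL1 (50 nM) pre-complexed 30 min with biotinylated H3(1-15)K9me1 peptide (75 nM), then compounds added for 30 min at room temperature; AlphaScreen streptavidin donor/nickel chelate acceptor beads (10 ug/mL final) read after 30 min dark incubation.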
Numbers stand for hits; i = inactive; ? = inconclusive; nt = no result shown; [ ] = dose if it differs, or a comment. Unless noted, calls follow the shape of the dose curve; as a rule, active = well fitted inhibition curve with a large enough effect; inconclusive = small, poorly fitted or top-dose-only effect; inactive = no such curve, though single readings can be large or run the other way.

SMILES	HP1b chromo inh	PI5P4K alpha inh	JMJD2A Tudor	BAZ2B inh	JMJD2E inh	L3MBTL1 block
CCOc1ccc(OCC)c(S(=O)(=O)N2CCN(c3cccc(C)c3C)CC2)c1	i	nt	i	i	nt	nt
COc1ccc2nc(N=Nc3ccc(O)c4ccccc34)sc2c1	?	?	?	2.82µM	i	?
O=C(/C=C/c1cccnc1)c1cc(F)ccc1O	i	i	i	i	i	i
COc1ccc(NC(=O)CC(C(=O)O)C(C)c2ccccc2)cc1 (stereo unspecified)	i	i	i	i	nt	i
Nc1ccc(Sc2ccc([N+](=O)[O-])cc2)cc1	?	i	?	35µM	i	nt
O=C(/C=C/c1ccco1)OCn1nnc2ccccc2c1=O	i	i	i	56µM	i	?
O=C(NCc1ccncc1)c1cc2ccccc2nc1Cl	i	i	i	i	i	i
O=C(/C=C\c1ccco1)c1ccc(NC(=O)c2ccco2)cc1	?	-56.4	50.1µM	44.7µM	?	11.2µM
CCN(CC)CCCNC(=O)c1ccc2c(c1)NC(=O)C(CS(=O)(=O)Cc1cccc(Br)c1)N2 (stereo unspecified)	?	nt	i	i	nt	nt
CCCCN1C(=O)c2[nH]nc(-c3ccccc3O)c2C1c1cc(Br)c(O)c(OC)c1 (stereo unspecified)	i	nt	?	i	nt	nt
CCOc1cc(-c2sc(Nc3cc(C)ccc3OC)n[n+]2-c2ccccc2)ccc1OC	i	?	56µM	56µM	nt	i
Cc1ccc2nc3c(c(Nc4ccc(O)cc4)c2c1)CCC3	i	i	i	i	nt	nt
NC1=NC(=O)C(=Cc2ccccc2)S1	i	i	i	nt	nt	nt
O=C(O)CN1C(=O)/C(=C\c2ccc(OC(=O)c3ccco3)cc2)SC1=S	i	i	?	i	nt	nt
CC(C)(C)NC(=O)COc1ccc(CNCc2cccnc2)cc1	i	i	89µM	?	?	i
CCOC(=O)CN1C(=O)C(O)=C(C(C)=O)C1c1ccc(F)cc1 (stereo unspecified)	i	i	i	71µM	i	i
CCOc1ccc(N2C(=O)/C(=C/c3ccco3)N(C)C2=S)cc1	i	i	i	i	i	i
CCC(=O)N1CCc2cc(Br)cc(S(=O)(=O)NCCc3cccc(C)c3)c21	i	nt	i	i	nt	nt
COCCNC(=O)C1Nc2ccc(C(F)(F)F)cc2C2C=CCC12 (stereo unspecified)	i	i	i	nt	nt	nt
C=CCc1ccc(OCCOCCOc2ccc(C)cc2[N+](=O)[O-])c(OC)c1	i	i	i	i	i	i
COc1ccc(-n2c(O)c(C=Nc3ccccc3)c3ccccc3c2=O)cc1OC	i	i	i	i	i	i
COC(=O)CCCC1=CC2=C(c3ccccc3)C(=O)C(C)(OC(=O)C3CCCC3)C(=O)C2=CN1CCCCO (stereo unspecified)	i	i	i	i	?	nt
COc1cc(OC)c(C(=O)OCC(=O)NCCC2=CCCCC2)cc1OC	i	i	i	i	nt	i
COc1ccccc1-n1c(CCn2nc(C)c(Br)c2C)n[nH]c1=S	i	i	7.1µM	i	i	i
Cc1cccc(C(=O)Nc2ccc(C(=O)OCc3cc(=O)n4c(C)csc4n3)cc2)c1	i	nt	?	79µM	nt	nt
SMILES	HP1b chromo inh	PI5P4K alpha inh	JMJD2A Tudor	BAZ2B inh	JMJD2E inh	L3MBTL1 block
COc1cccc(NC(=O)Cn2c(=O)n(CCCCC(=O)NCc3ccccc3Cl)c(=O)c3ccccc32)c1	i	nt	i	i	nt	nt
O=C1C=C(Nc2ccc(O)cc2)CC(c2ccco2)C1 (stereo unspecified)	i	i	i	i	i	?
CC(=O)c1ccc(NC(=O)c2sc(-n3nc(C)c(Cc4ccc5c(c4)OCO5)c3C)nc2C)cc1	i	nt	79µM	i	nt	nt
Cc1cccc(CNC(=O)CCn2c(=O)c3cccn3c3ccc(F)cc32)c1	i	nt	i	i	nt	nt
COc1ccc(C(=O)NC(C)c2nc3ccccc3n2C)cc1OC (stereo unspecified)	i	i	i	i	i	i
COc1cc(-c2nnc(NC(=O)CS(=O)(=O)c3ccc(C)cc3)o2)cc(OC)c1OC	i	i	25.1µM	44.7µM	nt	i
CC(C)N(Cc1ccccc1)C(=O)c1nc(-c2ccc(Cl)cc2)n2c1CCCCC2	i	nt	44.7µM	35.5µM	nt	nt
N#C/C(=C(/O)c1ccc(-c2cccc([N+](=O)[O-])c2)o1)c1nc2ccccc2s1	i	-53	?	45µM	i	nt
Cc1ccc(/C=C/c2nc3sc(C(=O)O)c(C)c3c(=O)[nH]2)cc1[N+](=O)[O-]	i	?	?	89.1µM	nt	nt
CCN(CC)c1ccc(/C=N/N2CCN(Cc3ccccc3Cl)CC2)cc1	?	i	18µM	7.1µM	nt	?
C=CCOC(=O)Nc1nc(CCNC(=O)OCc2ccccc2)c(C(=O)OC)s1	nt	i	nt	nt	nt	nt
O=C(NCCc1ccccc1)c1nc(-c2ccc(Cl)cc2)n2c1CCCCC2	i	nt	22.4µM	25.1µM	nt	nt
COc1cc(C(=O)NCC(=O)OCC(=O)Nc2nnc(-c3ccccc3)o2)cc(OC)c1OC	i	i	22.4µM	?	nt	i
Cc1ccc(N(C)S(=O)(=O)c2ccc3c(c2)NC(=O)C(C)S3)cc1 (stereo unspecified)	i	i	i	?	nt	nt
COc1cc(OC)c2c(-c3ccccc3)cc(=O)oc2c1C(CCN1CCN(c2ccccc2)CC1)c1ccc(N(C)C)cc1 (stereo unspecified)	?	i	4.5µM	4.5µM	i	nt
CN(C)CC(=O)Nc1ccc(S(N)(=O)=O)cc1	i	i	14.1µM	i	i	nt
S=c1[nH]c2ncccc2o1	i	nt	i	?	i	nt
Cn1cc(CN2CCc3c([nH]c4ccccc34)C2C2CCCCC2)cn1 (stereo unspecified)	i	i	i	45µM	20µM	i
CCN(c1cccc(C)c1)S(=O)(=O)c1ccc(N2CCCCS2(=O)=O)cc1	i	nt	i	i	nt	nt
Cc1ccc2c(c1)-c1c(cnc3cc(-c4ccc(Cl)cc4)nn13)CO2	i	nt	i	i	nt	nt
CCN(CC(=O)Nc1ccc(NC(C)=O)cc1)CC(=O)Nc1cccc2ccccc12	nt	i	nt	nt	nt	nt
O=C(N/N=C/c1ccc(Cl)cc1Cl)c1ccncc1	i	i	i	?	nt	i
CCOc1ccc(CN(C)c2nc(-c3cccnc3)nc3ccccc23)cc1OC	i	i	?	35µM	nt	nt
CNC(=S)NNC(=O)COc1ccc(C)c(C)c1	i	i	50µM	i	i	i
Cc1sc(C2C(C#N)=C(N)N(c3ccc(Cl)cc3)C3=C2C(=O)CCC3)cc1CN1CCOCC1 (stereo unspecified)	i	nt	i	?	nt	nt
COc1ccccc1N1CCN(/N=C/c2cccc(OC)c2O)CC1	i	i	?	?	i	?
Cc1coc2c(C)c3oc(=O)c(CC(=O)NCc4ccccc4)c(C)c3cc12	i	nt	i	i	nt	nt
CCc1ccccc1NC(=O)CCCn1c(=O)c2cccn2c2ccccc21	i	nt	?	?	nt	nt
Cc1ccc(-c2csc3ncnc(Nc4ccc(N5CCOCC5)cc4)c23)cc1	?	i	i[11.4 µM]	45µM	?	i
CC(C)CCNC(=O)C1CCN(Cc2cccc(OCc3ccccc3)c2)CC1	?	i	10µM	?	nt	i
